Assay [1] can be described thus: qHTS Assay for Lipid Storage Modulators (AID 1519; calls by dose curve; on activity change, negative = inhibition: on the % scale 0 is the no-effect control and ±100 the full control effect). Conditions: Drosophila S3 cells, BODIPY lipid droplet/cell ratio, laser cytometry, cells loaded with oleic acid. The method, boiled down:
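Cells seeded at 5,000 per well were treated with compounds over a concentration series and loaded with oleic acid (400 uM, as added). Lipid droplet fluorescence (488 nm excitation, 500-530 nm channel) was read by laser-scanning cytometry and normalized to 20 uM Triacsin C.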
(Quantitative high-throughput screening tests each substance at several concentrations.)

Assay [2] deals with alpha-glucosidase (Oryza sativa, rice) (UniProt Q653V4). The experiment in a line: Counterscreen for Glucocerebrosidase Inhibitors: qHTS Assay for Rice alpha-Glucosidase at pH 5.0 (AID 997).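 Further: 0% = full activity with enzyme and -100% = basal without enzyme.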 Conditions: rice alpha-glucosidase enzyme activity; series mostly up to 76.9 µM. The gist of the method: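 Rice alpha-glucosidase (4 nM final) with 400 uM 4-methylumbelliferyl-alpha-D-glucopyranoside in citrate buffer pH 5.0, 20 min at room temperature, stopped at pH 10; fluorescence 365/440 nm, compounds 0.7 nM–77 uM, AC50 from Hill fits.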
(In general: A counterscreen serves to expose hits that act by an unwanted route or on another target.)

Assay [3] in a line: Cytometric Cell-Based qHTS for Inhibitors of the mTORC1 Signaling Pathway in MEF (Tsc2-/-, p53-/-) Cells (AID 2660).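 Further: percent of cells above a phospho-rpS6 to PI ratio cutoff in each well; plate controls were DMSO for no effect and rapamycin for full effect.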 Conditions: mTORC1 pathway cytometry; series mostly up to 38.3 µM. The method, boiled down:
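Cells are plated, treated with compound for 24 hrs at 37 degree Celsius, then fixed, blocked and immunostained for phospho-rpS6 Ser235/236. Propidium iodide counterstain follows. Per-well % positive cells is derived from the PI-normalized phospho-S6 signal.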

Assay [4] is described as follows: High Content Imaging Cell-Based qHTS for Inhibitors of the mTORC1 Signaling Pathway in MEF (Tsc2-/-, p53-/-) Cells (AID 2666).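 Further: percent of cells scored positive for phospho-rpS6 Ser235/236 immunostaining by imaging.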 Conditions: at 38.3 µM (top of the series). The gist of the method:
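Read-out: % positive cells per well, with thresholds from highest- and lowest-signal wells, based on phospho-rpS6 (Ser235/236) intensity normalized to Hoechst nuclear stain. Cells: Tsc2-/-, p53-/- MEFs carrying empty vector; compound 24 hrs, 37 degree Celsius.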

Assay [5] is described as follows: High Content Imaging Cell-Based qHTS for Inhibitors of the mTORC1 Signaling Pathway in MEF Cells (AID 2667).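 Further: Tsc2-/- p53-/- MEFs stably re-expressing wild-type Tsc2 exposed 24 h; plate controls were DMSO wells for no effect and rapamycin control wells for full effect.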 Conditions: series mostly up to 38.3 µM. The gist of the method:
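MEF (Tsc2-/-, p53-/-, WT Tsc2 re-expressed); cpd 24 h, 37 °C; PFA fix; Alexa-488 anti-p-rpS6 Ser235/236, PI, Hoechst; IN Cell imaging; Hoechst/Alexa-488 intensity ratio; % active cells, thresholds set from rapamycin and DMSO wells.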

Assay [6] deals with DNA repair nuclease/redox regulator APEX1 (Homo sapiens) (UniProt P27695). The experiment in a line: qHTS Validation Assay for Inhibitors of the Human Apurinic/apyrimidinic Endonuclease 1 (APE1) (AID 1705;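 further: TAMRA fluorescence gain over two minutes as APE1 cuts a quenched THF abasic duplex; on the % scale 0 is the no-effect control and ±100 the full control effect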). Conditions: purified APE1 endonuclease activity, fluorescence, titration; series mostly up to 57.1 µM. The method, boiled down:
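Activity read as rising fluorescence (598 nm emission, 525 nm excitation) from incision of a TAMRA/BHQ-2 duplex carrying a THF abasic site (50 nM). Compound and enzyme sat 15 min at RT before substrate start; signal change between first and third 60-s reads.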

A short description of assay [7]: Counterscreen for APE1 Inhibitors: Fluorescent Dye Displacement Validation Assay (AID 1707).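 Further: plate controls were ThO with dsDNA and no compound for no effect and ThO without dsDNA for full effect.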 Conditions: fluorescent dye displacement from DNA; series mostly up to 57.1 µM. The gist of the method: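 Assay buffer: Tris-HCl pH7.5 with 50mM NaCl, 2 mM MgCl2, 0.01% Tween-20. Dye 250 nM, duplex 50 nM final. Readout: decrease in ThO endpoint fluorescence, 480 nm excitation, 540 nm emission.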

The target of assay [8] is Endonuclease 4 (Escherichia coli (strain K12)) (UniProt P0A6C1). The experiment in a line: Counterscreen for APE1 Inhibitors: qHTS Validation Assay for Inhibitors of Endonuclease IV (AID 1708). Further: on the % scale 0 is the no-effect control and ±100 the full control effect. Conditions: E. coli endonuclease IV, DNA cleavage fluorescence; series mostly up to 57.1 µM. The method, boiled down: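 2 nM enzyme was preincubated with compounds for 15 min at room temperature in 50 mM Tris-HCl pH 7.5, 50 mM NaCl, 2 mM MgCl2, 1 mM DTT, 0.01% Tween-20. 50 nM THF-abasic TAMRA/BHQ-2 duplex substrate started the reaction.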

Assay [9] in a line: qHTS for differential inhibitors of proliferation of Plasmodium falciparum line 7G8 (AID 1815).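 Further: parasite growth measured after three days of incubation; plate controls were vehicle wells for no effect and reference inhibitor wells for full effect.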 Conditions: Plasmodium falciparum 7G8 proliferation inhibition; series mostly up to 28.7 µM.
A short description of assay [10]: qHTS for differential inhibitors of proliferation of Plasmodium falciparum line GB4 (AID 1816).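 Further: parasite growth measured after 72 h incubation; 0% = vehicle DMSO and -100% = reference inhibitor.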 Conditions: series mostly up to 28.7 µM.
Assay [11] in a line: qHTS for differential inhibitors of proliferation of Plasmodium falciparum line 3D7 (AID 1876).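 Further: parasite growth measured after three days of culture; 0% = vehicle wells and -100% = reference inhibitor wells.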 Conditions: P. falciparum 3D7 proliferation inhibition; series mostly up to 28.7 µM.
Assay [12] can be described thus: qHTS for differential inhibitors of proliferation of Plasmodium falciparum line D10 (AID 1877).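 Further: parasites grown with compound for 72 h before DNA staining; plate controls were vehicle wells for no effect and reference inhibitor wells for full effect.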 Conditions: series mostly up to 28.7 µM.
Assay [13] in a line: qHTS for differential inhibitors of proliferation of Plasmodium falciparum line Dd2 (AID 1882).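 Further: compound exposure of 72 h on infected erythrocytes; plate controls were DMSO vehicle for no effect and 0.29 µM artemisinin for full effect; nearly all actives have a fitted effect of over 65% in size.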 Conditions: series mostly up to 28.7 µM. The gist of the method:
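SYBR Green I DNA fluorescence read-out, ex 485/em 535 nm. Signals were normalized to 0.29 uM artemisinin and DMSO wells, then corrected using vehicle-only plates flanking each stack. Parasite growth ran 72 h in erythrocytes before lysis.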

The nature of assay [14]: qHTS for differential inhibitors of proliferation of Plasmodium falciparum line W2 (AID 1883).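 Further: parasites grown with compound for 72 h before lysis and staining; 0% = vehicle wells and -100% = control inhibitor wells.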 Conditions: series mostly up to 28.7 µM.
A short description of assay [15]: qHTS for differential inhibitors of proliferation of Plasmodium falciparum line HB3 (AID 1886).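 Further: parasites grown with compound for 72 h before SYBR Green readout; plate controls were vehicle for no effect and reference inhibitor for full effect.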 Conditions: series mostly up to 28.7 µM.
In assay [16] the target is Ferritin light chain (Equus caballus) (UniProt P02791). The experiment in a line: qHTS Validation Assay for Identification of Novel General Anesthetics (AID 2323). Further: on the % scale 0 is the no-effect control and ±100 the full control effect. Conditions: horse apoferritin, anesthetic-site fluorescent probe displacement; series mostly up to 76.9 µM. The method, boiled down:
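Competitive displacement of the profluorescent anesthetic 1-AMA (50% saturated, PBS) from 10 uM apoferritin, 10 min, room temperature. Activity is normalized 380/535 nm fluorescence; concentration-response fitted with a four-parameter Hill equation.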

Assay [17] addresses ATP-dependent DNA helicase Q1 (Homo sapiens) (UniProt P46063). As to the kind of experiment: qHTS Validation Assay for Inhibitors of RecQ-Like Dna Helicase 1 (RECQ1) (AID 2353).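 Further: plate controls were DMSO vehicle for no effect and enzyme-free control for full effect.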 Conditions: recombinant RECQ1 helicase DNA unwinding assay; series mostly up to 25.6 µM. The gist of the method: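 50 nM RECQ1T1 preincubated 15 min with compound in Tris pH 8.0 buffer with MgCl2, DTT, Tween-20 and 2.5 ug/ml poly(dI-dC); started with 200 nM TAMRA/BHQ-2 forked duplex and 2 mM ATP. Unwinding read as fluorescence (525/598 nm), two reads 2 h apart.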

The target of assay [18] is RecQ-like DNA helicase BLM (Homo sapiens) (UniProt P54132). The experiment in a line: qHTS Validation Assay for Inhibitors of Bloom's syndrome helicase (BLM) (AID 2364).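 Further: plate controls were DMSO vehicle for no effect and enzyme-free control for full effect.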 Conditions: BLM helicase DNA unwinding, fluorescence, in vitro; series mostly up to 57.1 µM. The method, boiled down:
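BLM 50 nM in 25 mM Tris-HCl pH 8.0, 5 mM NaCl, 2 mM MgCl2, 1 mM DTT, 0.01% Tween-20, 2.5 ug/ml poly(dI-dC); 15 min cpd preinc, RT. Start: 200 nM forked DNA + 2 mM ATP (final). TAMRA read, 2 reads 2 h apart.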

[19] abbreviates: measured here: cell count channel max response.
Where [20] appears, read: measured here: lipid channel max response.

Molecules are shown by their SMILES. Results filed as inconclusive are left out. Calls of active or inactive are those of the source. Unless noted, the call rests on the fitted dose curve; in most records, active means well fitted curve in the direction sought with a large enough effect; inconclusive means small, poorly fitted or top-dose-only effect, or another doubt; inactive means no such curve, though single readings can be large; an effect the other way counts as inactive or inconclusive.

Sequence of DNA repair nuclease/redox regulator APEX1 (Homo sapiens) (P27695 whole entry, looked up): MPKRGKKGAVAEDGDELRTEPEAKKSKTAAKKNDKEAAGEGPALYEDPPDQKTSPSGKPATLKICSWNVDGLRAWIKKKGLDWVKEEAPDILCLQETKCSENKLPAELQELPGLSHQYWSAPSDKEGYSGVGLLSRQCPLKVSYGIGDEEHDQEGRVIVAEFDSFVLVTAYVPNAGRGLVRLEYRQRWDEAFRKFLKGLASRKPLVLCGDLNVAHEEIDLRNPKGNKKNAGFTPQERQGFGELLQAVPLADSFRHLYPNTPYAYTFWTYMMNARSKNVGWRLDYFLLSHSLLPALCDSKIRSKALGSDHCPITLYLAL
Sequence of Ferritin light chain (Equus caballus) (P02791 2-175 limits assumed): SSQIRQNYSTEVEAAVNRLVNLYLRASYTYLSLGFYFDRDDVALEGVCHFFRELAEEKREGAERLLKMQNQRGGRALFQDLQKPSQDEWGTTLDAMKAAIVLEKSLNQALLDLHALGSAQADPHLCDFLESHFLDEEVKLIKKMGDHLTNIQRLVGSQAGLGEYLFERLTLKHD
Sequence of RecQ-like DNA helicase BLM (Homo sapiens) (P54132 whole entry, looked up): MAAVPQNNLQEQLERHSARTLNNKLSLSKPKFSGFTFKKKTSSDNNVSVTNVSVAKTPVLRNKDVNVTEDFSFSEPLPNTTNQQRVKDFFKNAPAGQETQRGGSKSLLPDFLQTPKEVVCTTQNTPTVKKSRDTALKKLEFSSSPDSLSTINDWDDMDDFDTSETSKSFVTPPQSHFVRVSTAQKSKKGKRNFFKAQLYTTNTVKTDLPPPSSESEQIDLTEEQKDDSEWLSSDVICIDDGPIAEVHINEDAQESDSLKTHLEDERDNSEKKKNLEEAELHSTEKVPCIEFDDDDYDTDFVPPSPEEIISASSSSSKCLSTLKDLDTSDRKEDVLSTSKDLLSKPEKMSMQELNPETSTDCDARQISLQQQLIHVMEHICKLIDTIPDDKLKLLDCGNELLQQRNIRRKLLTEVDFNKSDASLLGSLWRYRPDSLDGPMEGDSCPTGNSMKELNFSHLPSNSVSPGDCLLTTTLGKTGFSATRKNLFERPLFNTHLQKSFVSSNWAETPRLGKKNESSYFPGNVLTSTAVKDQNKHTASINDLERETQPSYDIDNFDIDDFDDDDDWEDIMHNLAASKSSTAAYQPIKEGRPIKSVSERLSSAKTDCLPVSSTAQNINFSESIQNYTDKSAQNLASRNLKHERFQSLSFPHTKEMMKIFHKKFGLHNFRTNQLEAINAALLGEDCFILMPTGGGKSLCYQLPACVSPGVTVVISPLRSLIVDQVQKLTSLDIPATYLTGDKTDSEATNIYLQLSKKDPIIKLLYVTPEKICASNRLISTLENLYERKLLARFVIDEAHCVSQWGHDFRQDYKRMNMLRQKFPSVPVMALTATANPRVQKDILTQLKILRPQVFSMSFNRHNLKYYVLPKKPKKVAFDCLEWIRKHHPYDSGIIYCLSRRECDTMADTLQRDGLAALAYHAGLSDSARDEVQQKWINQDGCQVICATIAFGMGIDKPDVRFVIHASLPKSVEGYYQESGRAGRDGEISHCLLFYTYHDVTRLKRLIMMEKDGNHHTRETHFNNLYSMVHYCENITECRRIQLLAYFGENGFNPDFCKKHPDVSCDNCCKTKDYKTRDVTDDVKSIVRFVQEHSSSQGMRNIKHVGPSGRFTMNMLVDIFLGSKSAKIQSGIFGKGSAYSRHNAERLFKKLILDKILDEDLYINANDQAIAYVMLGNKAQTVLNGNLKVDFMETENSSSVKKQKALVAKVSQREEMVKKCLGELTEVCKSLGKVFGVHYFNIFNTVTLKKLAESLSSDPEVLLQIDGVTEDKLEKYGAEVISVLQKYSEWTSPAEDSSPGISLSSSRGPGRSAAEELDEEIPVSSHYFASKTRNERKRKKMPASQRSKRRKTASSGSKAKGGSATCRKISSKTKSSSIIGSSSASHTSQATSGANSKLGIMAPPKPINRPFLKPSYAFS
Sequence of ATP-dependent DNA helicase Q1 (Homo sapiens) (P46063 whole entry, looked up): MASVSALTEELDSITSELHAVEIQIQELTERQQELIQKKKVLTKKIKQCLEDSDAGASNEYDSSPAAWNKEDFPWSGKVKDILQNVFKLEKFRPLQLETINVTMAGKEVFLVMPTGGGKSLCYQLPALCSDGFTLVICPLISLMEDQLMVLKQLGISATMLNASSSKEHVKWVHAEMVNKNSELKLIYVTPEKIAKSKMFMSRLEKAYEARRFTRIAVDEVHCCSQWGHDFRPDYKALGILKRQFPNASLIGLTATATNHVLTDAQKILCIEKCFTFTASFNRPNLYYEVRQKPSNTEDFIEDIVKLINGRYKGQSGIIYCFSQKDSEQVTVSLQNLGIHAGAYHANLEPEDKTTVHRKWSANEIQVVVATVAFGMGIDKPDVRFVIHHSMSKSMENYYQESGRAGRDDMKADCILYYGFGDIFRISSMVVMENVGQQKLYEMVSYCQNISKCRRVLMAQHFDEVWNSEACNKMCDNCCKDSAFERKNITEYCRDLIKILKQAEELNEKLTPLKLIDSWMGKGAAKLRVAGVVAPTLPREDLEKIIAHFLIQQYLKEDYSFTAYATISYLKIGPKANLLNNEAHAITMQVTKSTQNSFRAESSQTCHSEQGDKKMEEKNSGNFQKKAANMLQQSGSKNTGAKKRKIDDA

As for `Nc1nc2c(c(=O)[nH]1)N(C=O)[C@H](CNc1ccc(C(=O)N[C@@H](CCC(=O)O)C(=O)O)cc1)CN2`, the activity change, negative = inhibition in [1] (at 25.7 µM (top of the series)) was -2.58% (inactive). For the same molecule, the max response was -9.43% in [1] (setting [19]) and -11.6% in assay [1] (setting [20]).

As to `O=c1c(O)c(-c2ccc(O)c(O)c2)oc2cc(O)ccc12`, the activity change, negative = inhibition in assay [1] (at 57.5 µM (top of the series)) was 4.11% (inactive). Moreover, the max response in assay [1] (setting [19]) is -27.3%; in assay [1] (setting [20]), -24.1%.

For `COc1cc2c(cc1O)CCC1C2CC[C@@]2(C)C1CC[C@@H]2O` (stereo partly drawn), in assay [1] (at 57.5 µM (top of the series)), the activity change, negative = inhibition was -1.86% (inactive). Besides, the results for the max response in assay [1] (setting [19]) and in assay [1] (setting [20]) were 18.4% and 18.6%, respectively.

Consider `C[C@@]12C(=O)OC(=O)[C@@]1(C)C1CCC2O1`, for which the activity change, negative = inhibition in assay [1] (at 57.5 µM (top of the series)) was -13.3% (inactive). Also, the max response in [1] (setting [19]) was -9.65%; in [1] (setting [20]), -21.9%.

With `CN(C)CC[C@H](c1ccc(Cl)cc1)c1ccccn1`, in assay [2], the result was inactive. Further, the activity change, negative = inhibition in assay [1] (at 25.7 µM (top of the series)) is -0.988% (inactive). For the same molecule, the max response in [1] (setting [19]) amounted to 4.39%; in assay [1] (setting [20]), 4.57%.

Turning to `O=c1[nH]c(=O)n([C@H]2C[C@@H](O)[C@@H](CO)O2)cc1C=CBr`, the call in assay [3], in [4] and in assay [5] was inactive.

As for `Cc1ccc(O)c(C(CCN(C(C)C)C(C)C)c2ccccc2)c1` (stereo not drawn), in [1] (at 57.5 µM (top of the series)), the activity change, negative = inhibition was 7.57% (inactive). Further, the max response in assay [1] (setting [19]) stood at 3.1%; in assay [1] (setting [20]) it was 8.45%.

On to `COc1ccc2cc([S+]([O-])Cc3ncc(C)c(OC)c3C)nc2c1`, for which the molecule was classed as inactive in assay [3], in assay [4] and in assay [5].

Regarding `N=c1ccn2c(n1)O[C@H]1[C@@H](O)[C@@H](CO)O[C@H]12`, the result in [6], in assay [7], in assay [8], in [9], in [10] and in assay [11] was inactive. The result in assay [12], in assay [13], in assay [14], in assay [15], in assay [16] and in assay [17] was inactive. In [18], the molecule was classed as inactive.

Values taken from PubChem BioAssay (NCATS).
